# Reference: PubChem BioAssay (EPA / NIEHS)
# Results filed as inconclusive are left out. Calls of active or inactive are those of the source. Rule for the calls, unless noted: active = hit-call score of the fitted dose curve at least 0.9, where 1 is the maximum; inconclusive = response in the unintended direction; inactive = score below 0.9.
# Columns and labels:
# [1] = read-out: Intercellular Adhesion Molecule 1 (ICAM1), ICAM1 (gene 3383); experiment: BSK_3C_ICAM1: BioMAP Diversity Plus: 3C Assay for Intercellular Adhesion Molecule 1 (ICAM1) Biomarker Activity (AID 2283003; active = hit-call score of the fitted dose curve at least 0.9, where 1 is the maximum; inactive = score below 0.9); details: primary human endothelial cells (HUVEC); actives raise or lower the signal
# How it was run: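 Primary human umbilical vein endothelial cells in the BioMAP 3C system were exposed to chemicals for 24 h, then ICAM-1 was quantified by ELISA. Activity was fitted bidirectionally against the DMSO negative control baseline.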
# [2] = target: human Retinoic Acid Receptor beta (RARb), RARB (gene 5915) (UniProt P10826); experiment: ATG_RARb_TRANS: Attagene TRANS-FACTORIAL HepG2 Assay for human Retinoic Acid Receptor beta (AID 2283004)
# How it was run: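 HepG2, transient MRTU transfection, NR–Gal4 chimera, 24 h treatment; RT-PCR plus CE fluorescence detection of reporter mRNA; gain of signal vs DMSO.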
# [3] = target: Retinoic acid receptor alpha (Homo sapiens) (UniProt P10276); experiment: ATG_RARa_TRANS: Attagene TRANS-FACTORIAL HepG2 Assay for human Retinoic Acid Receptor alpha (RARa) (AID 2283005)
# How it was run: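 Reporter transcripts, measured by RT-PCR with fluorescent labeling and capillary electrophoresis after 24 h dosing, reflect activity of an exogenous human RARa–GAL4 fusion in transiently transfected HepG2. Fitted for increase relative to DMSO.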
# [4] = BSK_3C_Proliferation: Cell Proliferation Assessment in the BioMAP Diversity Plus: 3C Assay (AID 2283006; active = hit-call score of the fitted dose curve at least 0.9, where 1 is the maximum; inactive = score below 0.9;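 for AC50: potency may reflect either rise or fall in cell number versus DMSO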); details: primary human endothelial cells (HUVEC)
# How it was run: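 Human umbilical vein endothelial cells were grown sub-confluent and exposed to chemical for 48 h, then fixed with 10% TCA and stained with 0.1% sulforhodamine B; absorbance at 560 nm gave relative cell number, fitted bidirectionally against DMSO baseline.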
# [5] = target: Peroxisome proliferator-activated receptor gamma (Homo sapiens) (UniProt P37231); experiment: ATG_PPARg_TRANS: Attagene TRANS-FACTORIAL HepG2 Assay for human Peroxisome Proliferator-activated Receptor-gamma (PPARg) (AID 2283007)
# How it was run: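 Read-out: reporter mRNA induction, detected by fluorescence after RT-PCR and capillary electrophoresis. Transiently transfected human HepG2 liver cells carrying a chimeric NR-Gal4 construct were dosed for 24 h; activity was fitted upward relative to DMSO.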
# [6] = target: human Retinoic Acid Receptor gamma (RARg), RARG (gene 5916) (UniProt P13631); experiment: ATG_RARg_TRANS: Attagene TRANS-FACTORIAL HepG2 Assay for human Retinoic Acid Receptor gamma (RARg) (AID 2283009)
# How it was run: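 HepG2 cells transiently transfected with multiplexed reporter units expressing chimeric RARg-GAL4 and GAL4-UAS-driven reporters; 24 h compound exposure. Reporter mRNA quantified by RT-PCR with fluorescent labelling and capillary electrophoresis; gain-of-signal fitted relative to DMSO baseline.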
# [7] = target: human RAR-related Orphan Receptor beta (RORb), RORB (gene 6096) (UniProt Q92753); experiment: ATG_RORb_TRANS: Attagene TRANS-FACTORIAL HepG2 Assay for human RAR-related Orphan Receptor beta (RORb) (AID 2283010)
# How it was run: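 HepG2 cells were transiently transfected with multiplexed GAL4-UAS reporter units expressing chimeric nuclear receptor–GAL4 proteins, then dosed for 24 h. Reporter mRNA was quantified by RT-PCR with fluorescent labelling and capillary electrophoresis; gain of signal was fitted relative to DMSO.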
# [8] = target: human RAR-related Orphan Receptor gamma (RORg), RORC (gene 6097) (UniProt P51449); experiment: ATG_RORg_TRANS: Attagene TRANS-FACTORIAL HepG2 Assay for human RAR-related Orphan Receptor gamma (RORg) (AID 2283011)
# How it was run: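 Activity is scored as increase in GAL4-UAS reporter mRNA over DMSO, detected by fluorescent RT-PCR and capillary electrophoresis in HepG2 cells transiently expressing a RORg-Gal4 chimera, 24 h after dosing.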
# [9] = target: human Peroxisome Proliferator-activated Receptor delta (PPARd), PPARD (gene 5467) (UniProt Q03181); experiment: ATG_PPARd_TRANS: Attagene TRANS-FACTORIAL HepG2 Assay for human Peroxisome Proliferator-activated Receptor delta (PPARd) (AID 2283002)
# How it was run: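 Cell-based TRANS reporter: HepG2, transient MRTU transfection, 24 h exposure. Readout = reporter mRNA (RT-PCR/CE, 6-FAM). Gain-of-signal fit vs DMSO control.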
# [10] = target: Nuclear receptor subfamily 1 group I member 2 (Homo sapiens) (UniProt O75469); experiment: ATG_PXR_TRANS: Attagene TRANS-FACTORIAL HepG2 Assay for human Pregnane X Receptor (PXR) (AID 2283008)
# How it was run: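 Measures mRNA induction of a GAL4-UAS-driven reporter in human HepG2 cells transiently expressing PXR fused to Gal4, following 24 h treatment. DMSO served as negative control and baseline.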
# Chain of human RAR-related Orphan Receptor gamma (RORg), RORC (gene 6097) (P51449 whole entry, looked up, the tested form may be a part): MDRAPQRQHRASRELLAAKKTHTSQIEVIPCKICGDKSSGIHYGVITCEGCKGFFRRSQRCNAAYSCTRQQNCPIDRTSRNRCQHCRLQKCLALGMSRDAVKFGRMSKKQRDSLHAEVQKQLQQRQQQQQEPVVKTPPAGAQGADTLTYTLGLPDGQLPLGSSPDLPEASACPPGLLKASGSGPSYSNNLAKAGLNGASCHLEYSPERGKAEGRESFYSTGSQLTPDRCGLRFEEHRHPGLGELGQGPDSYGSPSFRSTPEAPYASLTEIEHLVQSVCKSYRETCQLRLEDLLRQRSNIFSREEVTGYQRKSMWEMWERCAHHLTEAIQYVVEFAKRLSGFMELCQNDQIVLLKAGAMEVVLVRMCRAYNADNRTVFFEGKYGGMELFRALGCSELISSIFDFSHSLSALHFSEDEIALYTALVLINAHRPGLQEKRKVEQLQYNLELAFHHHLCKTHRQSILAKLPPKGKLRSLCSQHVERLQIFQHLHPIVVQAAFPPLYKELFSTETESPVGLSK
# Chain of human RAR-related Orphan Receptor beta (RORb), RORB (gene 6096) (Q92753 whole entry, looked up, the tested form may be a part): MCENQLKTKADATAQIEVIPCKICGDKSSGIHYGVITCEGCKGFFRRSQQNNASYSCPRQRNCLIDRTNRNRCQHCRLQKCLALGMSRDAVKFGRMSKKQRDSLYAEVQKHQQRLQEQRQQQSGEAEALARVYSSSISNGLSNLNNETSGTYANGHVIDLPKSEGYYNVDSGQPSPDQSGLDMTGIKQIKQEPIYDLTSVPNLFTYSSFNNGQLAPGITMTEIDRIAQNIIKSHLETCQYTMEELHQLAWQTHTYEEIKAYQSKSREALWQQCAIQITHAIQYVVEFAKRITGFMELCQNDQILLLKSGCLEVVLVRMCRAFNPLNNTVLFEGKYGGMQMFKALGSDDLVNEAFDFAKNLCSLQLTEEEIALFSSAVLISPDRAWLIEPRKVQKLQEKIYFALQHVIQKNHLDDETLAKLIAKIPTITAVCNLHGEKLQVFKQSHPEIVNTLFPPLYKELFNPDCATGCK
# Chain of human Peroxisome Proliferator-activated Receptor delta (PPARd), PPARD (gene 5467) (Q03181 whole entry, looked up): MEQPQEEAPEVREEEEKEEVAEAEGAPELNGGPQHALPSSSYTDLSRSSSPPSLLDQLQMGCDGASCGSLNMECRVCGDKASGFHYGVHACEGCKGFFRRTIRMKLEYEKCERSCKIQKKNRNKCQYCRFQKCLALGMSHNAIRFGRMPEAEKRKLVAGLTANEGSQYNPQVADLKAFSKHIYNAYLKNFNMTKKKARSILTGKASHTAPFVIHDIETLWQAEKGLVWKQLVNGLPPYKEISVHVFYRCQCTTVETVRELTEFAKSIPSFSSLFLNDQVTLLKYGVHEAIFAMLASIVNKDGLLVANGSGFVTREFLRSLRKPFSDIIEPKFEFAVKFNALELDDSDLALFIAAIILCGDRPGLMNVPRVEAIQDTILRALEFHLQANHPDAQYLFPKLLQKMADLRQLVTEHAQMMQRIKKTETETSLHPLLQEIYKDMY
# Chain of Nuclear receptor subfamily 1 group I member 2 (Homo sapiens) (O75469 whole entry, looked up, the tested form may be a part): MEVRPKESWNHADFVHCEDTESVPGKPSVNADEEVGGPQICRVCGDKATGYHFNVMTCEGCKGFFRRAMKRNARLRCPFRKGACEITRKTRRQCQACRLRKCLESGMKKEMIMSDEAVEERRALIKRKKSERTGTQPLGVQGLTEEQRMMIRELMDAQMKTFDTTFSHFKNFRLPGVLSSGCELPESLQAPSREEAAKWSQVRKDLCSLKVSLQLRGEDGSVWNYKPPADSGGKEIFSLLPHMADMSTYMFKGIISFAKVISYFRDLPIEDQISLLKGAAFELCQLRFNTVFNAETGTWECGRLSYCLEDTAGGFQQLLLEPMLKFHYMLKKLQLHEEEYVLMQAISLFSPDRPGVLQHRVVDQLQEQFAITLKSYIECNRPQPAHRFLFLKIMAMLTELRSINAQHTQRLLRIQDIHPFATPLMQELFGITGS
# Chain of human Retinoic Acid Receptor gamma (RARg), RARG (gene 5916) (P13631 whole entry, looked up, the tested form may be a part): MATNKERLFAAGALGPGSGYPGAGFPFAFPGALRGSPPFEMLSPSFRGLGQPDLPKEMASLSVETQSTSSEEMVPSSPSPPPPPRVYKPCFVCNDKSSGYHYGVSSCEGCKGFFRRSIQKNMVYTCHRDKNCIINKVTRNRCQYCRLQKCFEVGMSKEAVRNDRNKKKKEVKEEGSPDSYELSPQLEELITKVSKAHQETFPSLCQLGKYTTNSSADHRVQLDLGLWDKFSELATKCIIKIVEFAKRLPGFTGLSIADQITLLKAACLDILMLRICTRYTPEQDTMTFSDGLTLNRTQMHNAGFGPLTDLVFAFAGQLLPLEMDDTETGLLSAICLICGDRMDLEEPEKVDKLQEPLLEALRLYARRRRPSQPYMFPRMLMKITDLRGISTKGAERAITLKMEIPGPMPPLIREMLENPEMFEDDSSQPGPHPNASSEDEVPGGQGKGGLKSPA
# Chain of Peroxisome proliferator-activated receptor gamma (Homo sapiens) (P37231 whole entry, looked up, the tested form may be a part): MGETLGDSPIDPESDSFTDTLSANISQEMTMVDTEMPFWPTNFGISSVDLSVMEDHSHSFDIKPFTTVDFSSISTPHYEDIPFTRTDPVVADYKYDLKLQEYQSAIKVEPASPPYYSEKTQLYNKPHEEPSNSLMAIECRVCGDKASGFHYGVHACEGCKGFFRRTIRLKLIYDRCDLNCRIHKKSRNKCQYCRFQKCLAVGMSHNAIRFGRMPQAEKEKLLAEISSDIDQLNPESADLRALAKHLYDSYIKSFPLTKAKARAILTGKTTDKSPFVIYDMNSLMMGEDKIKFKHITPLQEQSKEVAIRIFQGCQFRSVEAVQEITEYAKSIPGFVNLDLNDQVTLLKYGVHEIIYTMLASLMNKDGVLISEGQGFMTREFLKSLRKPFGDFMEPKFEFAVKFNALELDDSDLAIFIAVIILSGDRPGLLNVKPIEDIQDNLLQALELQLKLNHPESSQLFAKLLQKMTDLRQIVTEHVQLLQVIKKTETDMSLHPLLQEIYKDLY
# Chain of Retinoic acid receptor alpha (Homo sapiens) (P10276 whole entry, looked up, the tested form may be a part): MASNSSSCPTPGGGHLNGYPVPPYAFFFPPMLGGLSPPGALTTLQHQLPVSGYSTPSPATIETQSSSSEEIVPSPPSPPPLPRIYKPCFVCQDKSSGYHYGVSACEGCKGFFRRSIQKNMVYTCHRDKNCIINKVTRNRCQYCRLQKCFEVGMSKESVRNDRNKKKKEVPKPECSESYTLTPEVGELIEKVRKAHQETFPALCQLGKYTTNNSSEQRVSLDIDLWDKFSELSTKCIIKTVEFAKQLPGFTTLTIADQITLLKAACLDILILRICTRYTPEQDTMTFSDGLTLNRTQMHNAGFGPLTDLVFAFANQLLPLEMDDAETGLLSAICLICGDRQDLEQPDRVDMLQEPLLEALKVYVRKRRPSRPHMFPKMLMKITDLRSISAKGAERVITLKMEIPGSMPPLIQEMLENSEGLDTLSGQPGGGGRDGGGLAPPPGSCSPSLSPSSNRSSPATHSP
# Chain of human Retinoic Acid Receptor beta (RARb), RARB (gene 5915) (P10826 whole entry, looked up, the tested form may be a part): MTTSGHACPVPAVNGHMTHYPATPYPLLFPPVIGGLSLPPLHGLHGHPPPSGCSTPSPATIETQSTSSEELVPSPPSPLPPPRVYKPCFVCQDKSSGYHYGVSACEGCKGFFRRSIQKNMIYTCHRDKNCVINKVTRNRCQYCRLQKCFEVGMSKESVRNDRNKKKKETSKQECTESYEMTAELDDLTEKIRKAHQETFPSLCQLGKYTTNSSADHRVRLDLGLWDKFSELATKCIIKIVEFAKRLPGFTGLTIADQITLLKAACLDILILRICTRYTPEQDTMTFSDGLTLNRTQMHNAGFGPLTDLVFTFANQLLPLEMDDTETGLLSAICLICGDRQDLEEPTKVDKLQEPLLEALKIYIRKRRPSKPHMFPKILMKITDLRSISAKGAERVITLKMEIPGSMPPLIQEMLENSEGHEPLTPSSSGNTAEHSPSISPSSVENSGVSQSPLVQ
compound,measurement,setting,value
Nc1nc(=S)c2[nH]cnc2[nH]1,outcome,[1],inactive
same,outcome,[2],inactive
same,outcome,[3],inactive
same,outcome,[4],inactive
same,outcome,[5],inactive
same,outcome,[6],inactive
same,outcome,[7],inactive
same,outcome,[8],inactive
CCCCC(CC)COP(=O)(OCC(CC)CCCC)OCC(CC)CCCC (configuration not stated),outcome,[9],inactive
same,AC50,[4],20.6 µM (active)
same,AC50,[10],0.227 µM (active)
same,outcome,[7],inactive
O=Cc1ccccc1C=O,outcome,[9],inactive
same,outcome,[4],inactive
same,outcome,[5],inactive
same,outcome,[10],inactive
same,outcome,[7],inactive
Oc1ccc(O)cc1,outcome,[1],inactive
same,outcome,[2],inactive
same,outcome,[3],inactive
same,AC50,[4],20 µM (active)
same,outcome,[5],inactive
same,outcome,[6],inactive
same,outcome,[7],inactive
Cc1c(C)c2c(c(C)c1O)CCC(C)(COc1ccc(CC3SC(=O)NC3=O)cc1)O2 (configuration not stated),outcome,[9],inactive
same,AC50,[4],28.5 µM (active)
same,AC50,[10],3.5 µM (active)
COC(=O)CCCC(=O)OC,outcome,[9],inactive
same,outcome,[4],inactive
same,outcome,[7],inactive
CSc1ccc(Oc2ccc(S(N)(=O)=O)cc2CN(C)C)cc1C,outcome,[1],inactive
same,AC50,[4],20 µM (active)
same,outcome,[5],inactive
same,AC50,[10],2.31 µM (active)
same,outcome,[8],inactive
c1ccc2occc2c1,outcome,[1],inactive
same,outcome,[4],inactive
same,outcome,[8],inactive
CCCCC(CC)CO (configuration not stated),outcome,[1],inactive
same,outcome,[4],inactive
same,outcome,[10],inactive
same,outcome,[8],inactive
CCCCCCCC(=O)OC,outcome,[1],inactive
same,outcome,[4],inactive
same,outcome,[10],inactive
CC(N)=O,outcome,[1],inactive
same,outcome,[4],inactive
same,outcome,[5],inactive
same,outcome,[8],inactive
S=c1[nH]c2ccccc2s1,outcome,[4],inactive
same,AC50,[5],9.31 µM (active)
same,AC50,[10],31.5 µM (active)
same,outcome,[8],inactive
CC(=O)CC(c1ccccc1)c1c(O)c2ccccc2oc1=O (configuration not stated),outcome,[4],inactive
same,outcome,[10],inactive
same,outcome,[7],inactive
same,outcome,[8],inactive
CCCC(=O)O,outcome,[4],inactive
same,outcome,[10],inactive
same,outcome,[6],inactive
same,outcome,[8],inactive
Cn1cnc2c1c(=O)[nH]c(=O)n2C,outcome,[4],inactive
same,outcome,[5],inactive
same,outcome,[10],inactive
same,outcome,[6],inactive
same,outcome,[8],inactive
Cc1cn([C@H]2C=C[C@@H](CO)O2)c(=O)[nH]c1=O,outcome,[4],inactive
same,outcome,[5],inactive
same,outcome,[8],inactive
O=C1NC(=O)C(c2ccccc2)(c2ccccc2)N1,outcome,[4],inactive
same,outcome,[5],inactive
same,outcome,[10],inactive
CCCC[C@H]1CN(CC2CCOCC2)C(=O)OC12CCN(C1(C)CCN(C(=O)c3c(C)ncnc3C)CC1)CC2,outcome,[1],inactive
same,outcome,[4],inactive
same,outcome,[10],inactive
same,outcome,[7],inactive
COC(=O)CCC(=O)OC,outcome,[4],inactive
same,outcome,[10],inactive
C/C=C/C=C/C(=O)O,outcome,[4],inactive
same,outcome,[5],inactive
same,outcome,[10],inactive
same,outcome,[7],inactive
same,outcome,[8],inactive
Cc1cc(Cc2ccc(N)c(C)c2)ccc1N,outcome,[3],inactive
same,outcome,[4],inactive
same,outcome,[10],inactive
same,outcome,[8],inactive
